Assay outcomes from PubChem.
Hits are enriched below; roughly 32% of the tested compounds scored in any of these assays.
PostGolgi yeast – growth inhibition of a yeast mutant, post-Golgi transport screen. post-Golgi transport phenotypic cell assay. inhibition, % at 10 µM. 98,000 tested, 0.9% active. AID 739;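 note: yeast cells grown in 1536-well plates; yeast grown about 18 h at 30C before absorbance read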
CYP2C19 activ – cytochrome P450 2C19 (human) activation. recombinant CYP2C19, luciferin-H EGE luminescence; hits give high values; 0 = fully inhibited enzyme, 1 = untreated enzyme. activation factor at 5 µM. 96,000 tested, under 10 active;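 active = activation factor of at least 2 at 5 µM in the primary screen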;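 note: 0 = wells with 2.5 mM tranylcypromine and 1 = vehicle-only wells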
Target sequence (P33261 whole entry, looked up): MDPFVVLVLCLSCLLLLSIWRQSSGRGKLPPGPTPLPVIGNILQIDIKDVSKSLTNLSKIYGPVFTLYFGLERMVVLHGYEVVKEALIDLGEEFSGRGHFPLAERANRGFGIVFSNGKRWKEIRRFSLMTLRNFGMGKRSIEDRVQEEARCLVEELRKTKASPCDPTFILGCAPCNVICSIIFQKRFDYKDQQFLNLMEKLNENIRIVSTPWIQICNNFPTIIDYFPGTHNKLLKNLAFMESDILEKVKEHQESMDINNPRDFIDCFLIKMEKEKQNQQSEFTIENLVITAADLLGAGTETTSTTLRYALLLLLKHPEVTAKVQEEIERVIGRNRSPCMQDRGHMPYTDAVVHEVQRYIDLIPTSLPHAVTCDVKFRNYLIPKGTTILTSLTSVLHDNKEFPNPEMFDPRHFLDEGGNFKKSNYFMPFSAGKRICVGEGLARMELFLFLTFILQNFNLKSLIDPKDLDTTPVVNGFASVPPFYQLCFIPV
PostGolgi ctrl – inhibits growth of the yeast control strain | efflux-deficient yeast background strain, growth absorbance A615, 16 h | inhibition, % at 10 µM | 98,000 tested, 5% active | AID 738
CYP2C9 activ – activators of human CYP2C9 | recombinant CYP2C9, luciferin-H conversion, luminescence; hits give high values; factor 1 = untreated enzyme, 0 = blocked | activation factor at 5 µM | 96,000 tested, 1.4% active;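 active = activation factor of 2 or more for CYP2C9 at a 5 µM dose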;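 note: 0 = sulfaphenazole-blocked wells and 1 = vehicle-only wells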
CYP2C19 inhib – inhibitors of human CYP2C19 | inhibition, % at 5 µM | AID 778 | CYP2C19 Supersomes, luciferin-H EGE luminescence, 30 min | P33261 | 96,000 tested, 21% active;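 active = CYP2C19 inhibition above a set limit at 5 µM in the primary screen, cut at about 50% in these data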;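 note: plate controls were negative control wells for no effect and 2.5 mM tranylcypromine positive control for full effect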
CYP2C9 inhib – inhibitors of human CYP2C9; CYP2C9 Supersomes, luciferin-H conversion, luminescence; inhibition, % at 5 µM; 96,000 tested, 20% active; AID 777;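 active = blocking of liver enzyme CYP2C9 beyond about 50% at 5 µM, limit read from the data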
* hit, by the source's call; nt = not tested or not shown. Cut-off read from the data, not from the text of the source, unless noted: active = inhibition above about 30%; inactive = the rest.

SMILES | PostGolgi yeast | CYP2C19 activ | PostGolgi ctrl | CYP2C9 activ | CYP2C19 inhib | CYP2C9 inhib
CSc1nc2nccc(-c3ccc(Cl)cc3)n2n1 | -1.3 | 1 | 40.1* | 1.1 | -3.0 | -12.5
O=C(c1cc(-c2ccc(Cl)cc2Cl)on1)N1CCOCC1 | -8.4 | 1 | 0.6 | 1.1 | -1.4 | -7.7
O=C1CC(SC(=Nc2ccccc2)Nc2ccccc2)C(=O)N1c1cccc2ccccc12 (stereo not given) | -5.3 | 0.9 | 18.6 | 0.8 | 10.2 | 16.7
NC(=O)CSc1nnc(-c2cccs2)n1-c1ccccc1 | -10.6 | 1 | 0.3 | 1 | 4.1 | 3.7
CCCC(=NCc1ccccc1)C1=C(O)C(C(=O)OC)C(C)(C)CC1=O (stereo not given) | 21.4 | 0.1 | 13.7 | 0.4 | 92.8* | 63.6*
O=C(NCC1CCCO1)C1CC(c2ccccc2Cl)=NO1 (stereo not given) | 2.5 | 0.4 | -2.6 | 4.2* | 56.1* | -318.0
COc1ccc(OC)c(S(=O)(=O)N2CCC(C(=O)NCc3ccccc3OC)CC2)c1 | -20.2 | 0.7 | 12.4 | 2.4* | 35.0 | -144.4
COc1cc(CN(C)Cc2ccccc2)cc(OC)c1O | -1.6 | 0.3 | 1.2 | 0.7 | 65.0* | 28.1
Cc1csc(N2CCc3ccccc32)n1 | 13.0 | 1.2 | 31.3* | 1.1 | -16.0 | -14.4
CCOc1ccc(CNC(=O)CCCOc2cc(=O)n(C)c3ccccc23)cc1 | -1.3 | 0.3 | 8.0 | 0.2 | 69.4* | 78.0*
COc1ccc(CSc2nc(C)cc(=O)[nH]2)cc1Br | -5.3 | 0.3 | 16.9 | 0.6 | 71.4* | 42.1
COc1ccc(OC)c(N(CC(=O)Nc2cccnc2)S(C)(=O)=O)c1 | 0.3 | 0.4 | 4.3 | 0.7 | 55.7* | 32.6
COCCn1nnnc1CN(CCc1ccc(OC)c(OC)c1)Cc1cc2ccc(C)cc2[nH]c1=O | -2.5 | 0.4 | 20.0 | 0.4 | 58.6* | 60.8*
CC(=O)CSc1nc2ccccc2s1 | 3.9 | 0.9 | 25.8 | 1.1 | 11.0 | -12.7
Cn1c(-c2ccc(Br)o2)nc2cc(Br)ccc21 | 0.9 | 0.7 | 13.2 | 0.9 | 26.1 | 9.4
N#Cc1nc(-c2ccccc2F)oc1N1CCCC1 | 21.9 | 0.5 | 6.1 | 2.3* | 50.0* | -127.3
CCCc1cc(=O)[nH]c(SCC(=O)c2cc(C)n(C3CC3)c2C)n1 | -8.2 | 0.8 | 17.3 | 0.8 | 21.9 | 17.4
C=CCN1C(=NC(=O)CC)SC2CS(=O)(=O)CC21 (stereo not given) | -1.4 | 1 | -2.4 | 1 | -3.7 | 4.0
CCOC(=O)C1CN(S(=O)(=O)c2ccccc2)CCN1S(=O)(=O)c1ccccc1 (stereo not given) | -5.1 | 0.1 | 13.1 | 0.3 | 94.5* | 70.1*
CCOC(=O)c1nnc(-c2ccc(C)cc2)nc1Sc1ccccc1Cl | 0.2 | 0.6 | 13.9 | 0.9 | 43.7 | 10.4
CCCCC(=Nc1ccc(N)cc1)C1=C(O)C(C(=O)OC)C(C)(C)CC1=O (stereo not given) | -5.3 | 1 | 5.0 | 0.5 | 2.0 | 51.3*
COc1ccc2cc(CN(CC3CCCO3)S(=O)(=O)c3ccccc3Cl)c(=O)[nH]c2c1 (stereo not given) | 0.7 | 0.4 | 13.9 | 0 | 58.1* | 98.9*
COC(=O)C1CCCN1C(=O)C1CCCN1C(=O)CNC(=O)OCc1ccccc1 (stereo not given) | 2.6 | 1.1 | -1.2 | 1 | -5.8 | 3.2
O=C(COC(=O)c1cccs1)NCCN1C(=O)CSC1=O | -12.2 | 0.4 | 0.8 | 1.3 | 62.9* | -32.1
O=c1cc(CSc2nnnn2-c2ccccc2)nc2scc(-c3ccccc3)n12 | -6.9 | 0.6 | 18.5 | 0.6 | 38.1 | 44.8
SMILES | PostGolgi yeast | CYP2C19 activ | PostGolgi ctrl | CYP2C9 activ | CYP2C19 inhib | CYP2C9 inhib
CC(C)C(c1nnnn1C(C)(C)C)N1CCN(c2cccc(Cl)c2)CC1 (stereo not given) | 5.7 | 0.3 | 90.1* | 0 | 69.5* | 97.6*
COC(=O)CN(c1cccc(OC)c1)S(C)(=O)=O | -1.5 | 0.8 | 2.1 | 0.9 | 22.3 | 11.1
Cc1ccccc1NC(=O)CC1S/C(=N/c2nccs2)N(C)C1=O (stereo not given) | 16.6 | 0.1 | -0.2 | 0 | 90.0* | 97.8*
CCCc1cc(C(=O)NCc2ccc(OC)cc2)no1 | -3.3 | 0.3 | 5.3 | 0.8 | 65.1* | 18.8
Cc1ccc2nc(NC(=O)CN(C)S(=O)(=O)c3cccc4nsnc34)sc2c1 | 6.1 | 0.8 | -10.2 | 0.8 | 22.7 | 19.0
CCC(c1nnnn1CCc1ccccc1)N(Cc1ccco1)Cc1cc2cc(C)cc(C)c2[nH]c1=O (stereo not given) | 0.9 | 0.6 | -1.3 | 0.9 | 39.0 | 11.9
COCCCNC(=O)c1ccc(-n2nc(C(F)(F)F)cc2-c2cccs2)cc1 | 1.6 | 0.5 | 6.8 | 0.5 | 52.7* | 50.4*
CNC(=S)N1CCN(c2cccc(OC)c2)CC1 | 8.0 | 0.9 | 0.6 | 0.9 | 14.6 | 11.7
CCC(CC)c1nnc(NC(=O)c2ccc(N3CCCC3=O)cc2)s1 | -0.8 | 1.1 | -1.8 | 1 | -11.1 | 3.6
COc1ccccc1NC(=O)Cc1noc(CSc2cc(C)c3ccccc3n2)n1 | 4.0 | 0.1 | 17.8 | 0.6 | 93.0* | 40.0
CCc1[nH]nc2c1C(c1ccc(Br)s1)C(C#N)=C(N)O2 (stereo not given) | -1.3 | 0.3 | 26.5 | 0.3 | 67.3* | 66.2*
O=C(NC(NC1CCS(=O)(=O)C1)C(Cl)(Cl)Cl)c1ccc(Br)cc1 (stereo not given) | -0.6 | 0.9 | 1.1 | 0.8 | 10.2 | 25.0
COC(=O)c1onc(-c2c(C)cc(C)cc2C)c1C(=O)OC | -1.0 | 0.8 | 3.5 | 0.9 | 19.4 | 6.2
CC(C)c1[nH]nc2c1C(c1cccc(OC(=O)N3CCOCC3)c1)C(C#N)=C(N)O2 (stereo not given) | -6.8 | 1.1 | 0.7 | 1 | -5.6 | 3.0
COc1ccc(OC)c(C(c2nnnn2Cc2ccccc2)N2CCN(C3CCCCC3)CC2)c1 (stereo not given) | 6.1 | 1 | -5.4 | 0.9 | 0.6 | 8.5
COc1ccc(OC)c(-c2cc(C(=O)Nc3cc(C)n(Cc4ccc(Cl)cc4)n3)no2)c1 | -8.7 | 0.9 | 18.7 | 1.4 | 12.1 | -41.7
Cc1ccc(NC(=O)CCc2c(C)nc3ncnn3c2C)nc1 | 2.0 | 1.1 | 4.8 | 0.8 | -6.0 | 15.0
COCc1cc(=O)n2[nH]c(-c3ccccc3)cc2n1 | 8.6 | 0.7 | 26.5 | 0.6 | 34.1 | 38.1
COc1ccc(NC(=O)NCCCN2CCCC2=O)c(OC)c1 | -7.1 | 0.5 | 3.0 | 0.9 | 53.8* | 8.6
COc1ccnc(Oc2ccccc2)c1C(=O)N/C=N/OCc1ccc(F)cc1Cl | -10.7 | 0.3 | 8.5 | 0.4 | 66.5* | 56.1*
